Activity calls are given as the source filed them.
Experiments:
[1] = test system: PRMT1 (protein arginine N-methyltransferase 1); assay: PRMT1 binders on small-molecule microarrays, primary screen, biochemical, small-molecule microarray, 635 nm fluorescence (AID 1088); conditions: small-molecule microarray binding, higher = more signal;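 also: binding of Prmt1 protein to compounds spotted on small-molecule microarray slides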
[2] = yeast growth modulation, basal conditions, primary screen, YJM789 clinical isolate, OD600, 24 h (AID 1089);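 also: growth of clinical yeast isolate S. cerevisiae YJM 789 seeded 1000 cells per well; test concentration not given here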; conditions: S. cerevisiae YJM789 growth, higher = more signal, called active from +8 up or from −8 down
[3] = fission yeast growth modulation, primary screen, strain 972, OD600, 24 h, no modulator (AID 1090);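 also: basal condition with compound alone and no growth modifier present; test concentration not given here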; conditions: S. pombe 972 growth, higher = more signal, called active from +8 up or from −8 down
[4] = S. cerevisiae growth modulation with rapamycin, primary screen, strain BY4716, OD600, 96 h (AID 1091); conditions: higher = more signal, called active from +8 up or from −8 down; also: test concentration not given here
[5] = target: Torsin-1A-interacting protein 2 (Homo sapiens) (UniProt Q8NFQ8); assay: LULL1 binders on small-molecule microarray, primary screen, cell lysate, human LULL1 lysate, 635/667 nm fluorescence (AID 1092); conditions: hLULL1 lysate binding, 635 nm fluorescence, higher = more signal;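 also: probe is lysate of COS7 cells overexpressing human LULL1; score merges per-feature 667 nm fluorescence with signal-to-noise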
Chain of Torsin-1A-interacting protein 2 (Homo sapiens) (Q8NFQ8 whole entry, looked up): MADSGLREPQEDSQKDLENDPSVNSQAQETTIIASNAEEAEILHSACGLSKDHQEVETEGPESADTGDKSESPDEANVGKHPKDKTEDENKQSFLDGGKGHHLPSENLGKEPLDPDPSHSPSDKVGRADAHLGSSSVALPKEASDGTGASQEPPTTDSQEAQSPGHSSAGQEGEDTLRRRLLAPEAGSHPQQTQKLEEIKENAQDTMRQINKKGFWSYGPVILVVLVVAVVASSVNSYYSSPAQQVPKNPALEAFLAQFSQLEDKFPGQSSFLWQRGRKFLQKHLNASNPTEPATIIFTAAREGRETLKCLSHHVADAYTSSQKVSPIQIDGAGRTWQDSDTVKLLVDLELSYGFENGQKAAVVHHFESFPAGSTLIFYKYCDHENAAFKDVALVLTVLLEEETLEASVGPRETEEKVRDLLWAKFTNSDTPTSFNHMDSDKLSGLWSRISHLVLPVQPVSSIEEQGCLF

[6] = E. coli growth modulation, two-sided OD650, primary screen, E. coli filamentation project, strain DRC41, 24 h (AID 1093); conditions: OD650, 24 h, higher = more signal, called active from +8 up or from −8 down;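 also: MC1000 strain lacking acrAB efflux and sulA so SOS filamentation is blocked; test concentration not given here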
[7] = small-molecule microarray binders of probe aLefty2, primary screen, biochemical, biotinylated probe, 635/667 nm fluorescence (AID 1094); conditions: higher = more signal;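 also: score merges spot fluorescence near 667 nm with spot signal-to-noise ratio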
[8] = test system: Noggin (protein binding on small-molecule microarray); assay: Noggin binders on small-molecule microarray, primary screen, biochemical, 635/667 nm fluorescence (AID 1095); conditions: 635 nm fluorescence, higher = more signal;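 also: score merges 667 nm feature fluorescence with signal to noise over triplicate slides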
[9] = target: Neurogenic locus notch homolog protein 3 (Homo sapiens) (UniProt Q9UM47); assay: NOTCH3 binders on small-molecule microarray, primary screen, biochemical, 635/667 nm fluorescence (AID 1096); conditions: NOTCH3 binding, 635 nm fluorescence, higher = more signal
Chain of Neurogenic locus notch homolog protein 3 (Homo sapiens) (Q9UM47 whole entry, looked up): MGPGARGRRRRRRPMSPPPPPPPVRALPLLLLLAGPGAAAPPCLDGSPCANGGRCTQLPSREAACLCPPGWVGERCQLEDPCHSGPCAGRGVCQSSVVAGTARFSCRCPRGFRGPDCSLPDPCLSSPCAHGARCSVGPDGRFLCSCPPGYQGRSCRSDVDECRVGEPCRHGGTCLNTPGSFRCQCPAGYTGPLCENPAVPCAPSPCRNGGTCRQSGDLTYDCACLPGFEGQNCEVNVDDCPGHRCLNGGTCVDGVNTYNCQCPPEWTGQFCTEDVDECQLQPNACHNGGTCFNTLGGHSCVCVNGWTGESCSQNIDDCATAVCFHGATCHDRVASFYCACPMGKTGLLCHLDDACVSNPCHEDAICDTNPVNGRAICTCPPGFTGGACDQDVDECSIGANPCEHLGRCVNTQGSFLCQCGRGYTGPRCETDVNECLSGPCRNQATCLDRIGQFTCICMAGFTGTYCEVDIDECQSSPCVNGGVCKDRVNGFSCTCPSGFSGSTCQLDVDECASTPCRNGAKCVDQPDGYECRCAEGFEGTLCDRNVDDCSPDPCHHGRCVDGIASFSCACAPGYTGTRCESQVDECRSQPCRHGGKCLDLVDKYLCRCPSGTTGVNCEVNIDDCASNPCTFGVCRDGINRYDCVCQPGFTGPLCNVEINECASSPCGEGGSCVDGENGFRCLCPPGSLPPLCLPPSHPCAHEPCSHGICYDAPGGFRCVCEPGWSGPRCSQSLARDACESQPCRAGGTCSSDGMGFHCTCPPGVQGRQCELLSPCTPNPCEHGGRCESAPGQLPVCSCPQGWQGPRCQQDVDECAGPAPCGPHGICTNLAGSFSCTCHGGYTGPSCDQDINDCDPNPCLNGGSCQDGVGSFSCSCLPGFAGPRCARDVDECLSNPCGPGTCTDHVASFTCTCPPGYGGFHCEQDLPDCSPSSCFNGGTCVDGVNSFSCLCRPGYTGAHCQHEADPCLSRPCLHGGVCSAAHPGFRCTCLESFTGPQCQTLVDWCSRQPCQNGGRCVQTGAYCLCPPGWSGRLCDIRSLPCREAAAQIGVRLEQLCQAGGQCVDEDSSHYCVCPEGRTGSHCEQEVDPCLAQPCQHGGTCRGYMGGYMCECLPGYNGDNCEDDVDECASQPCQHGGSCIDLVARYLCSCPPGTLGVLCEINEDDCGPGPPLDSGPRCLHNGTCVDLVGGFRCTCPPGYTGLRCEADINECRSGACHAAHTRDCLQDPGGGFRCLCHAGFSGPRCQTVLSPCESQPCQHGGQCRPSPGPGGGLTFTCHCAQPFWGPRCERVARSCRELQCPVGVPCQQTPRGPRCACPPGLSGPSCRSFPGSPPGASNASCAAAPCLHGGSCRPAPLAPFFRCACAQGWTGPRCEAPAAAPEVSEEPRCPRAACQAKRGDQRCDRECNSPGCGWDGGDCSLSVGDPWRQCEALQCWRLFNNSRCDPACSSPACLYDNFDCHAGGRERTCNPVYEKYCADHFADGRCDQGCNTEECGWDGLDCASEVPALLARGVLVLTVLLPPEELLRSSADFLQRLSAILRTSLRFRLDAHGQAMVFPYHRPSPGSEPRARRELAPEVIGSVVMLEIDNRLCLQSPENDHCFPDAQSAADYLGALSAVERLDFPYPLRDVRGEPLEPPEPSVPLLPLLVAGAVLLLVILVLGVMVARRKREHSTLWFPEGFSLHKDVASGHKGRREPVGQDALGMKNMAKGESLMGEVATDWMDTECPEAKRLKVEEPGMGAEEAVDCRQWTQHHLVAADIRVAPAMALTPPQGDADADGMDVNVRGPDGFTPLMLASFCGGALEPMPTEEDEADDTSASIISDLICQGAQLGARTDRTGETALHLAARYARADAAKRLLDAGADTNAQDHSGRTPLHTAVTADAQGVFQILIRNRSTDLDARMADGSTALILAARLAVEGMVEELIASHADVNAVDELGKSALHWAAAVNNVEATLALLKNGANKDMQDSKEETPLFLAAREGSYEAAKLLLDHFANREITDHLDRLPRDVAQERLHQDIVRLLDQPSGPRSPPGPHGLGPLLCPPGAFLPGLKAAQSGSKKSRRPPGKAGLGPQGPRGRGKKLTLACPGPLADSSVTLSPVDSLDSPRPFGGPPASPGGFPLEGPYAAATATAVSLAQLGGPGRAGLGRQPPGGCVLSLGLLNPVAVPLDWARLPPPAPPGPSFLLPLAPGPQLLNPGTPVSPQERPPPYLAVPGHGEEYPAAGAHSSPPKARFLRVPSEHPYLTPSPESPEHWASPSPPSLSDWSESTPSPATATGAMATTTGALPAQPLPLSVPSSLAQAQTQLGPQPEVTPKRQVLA

[10] = small-molecule microarray binders of probe aEGFR, primary screen, biochemical, biotinylated probe, 635/667 nm fluorescence (AID 1097); conditions: higher = more signal;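 also: probe is a biotinylated anti-EGFR antibody binding compounds printed on slides; score combines fluorescence near 667 nm and signal to noise of each spot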

SMILES | composite z-score [1] | z-score [2] | z-score [3] | z-score [4] | composite z-score [5] | z-score [6] | composite z-score [7] | composite z-score [8] | composite z-score [9] | composite z-score [10]
CC(C)NC(=O)[C@@H]1c2ccccc2C(=O)N(C2Cc3ccccc3C2)[C@H]1c1ccc(CO)cc1 | 1.03 | -0.14 (inactive) | -0.0232 (inactive) | -0.377 (inactive) | 2.33 | 1.28 (inactive) | -0.0491 | 0.0941 | 0.436 | -0.126
CCOC(=O)C[C@H]1[C@H](OC(=O)c2ccc(C(=O)c3ccccc3)cc2)[C@@H](NC(=O)c2ccccc2)c2cc(OCCCO)ccc2N1C(=O)c1ccc2ccccc2n1 | 0.81 | -0.121 (inactive) | -0.429 (inactive) | 0.443 (inactive) | 1.54 | 0.104 (inactive) | 0.418 | 0.0946 | 1.03 | -0.142
COc1ccc(C(O)C2C=CC3C(=O)N(Cc4ccccc4)C(=O)C3N2n2cnnc2)cc1OCc1ccccc1 (stereo not given) | 0.953 | -1.56 (inactive) | 0.0901 (inactive) | -0.62 (inactive) | 2.59 | 1.69 (inactive) | 0.114 | 0.0181 | 0.331 | -0.0512
CCc1cccc(NC(=O)O[C@H]2[C@H](OC(=O)Nc3ccccc3-c3ccccc3)[C@@H](OC(=O)Nc3ccccc3-c3ccccc3)[C@@H](OC)O[C@@H]2CO)c1 | 1.53 | 0.182 (inactive) | 1.42 (inactive) | -2.51 (inactive) | 3.43 | -1.31 (inactive) | 0.126 | 0.666 | 1.07 | 0.0506
CC#CC(=O)Oc1ccccc1C=CC(=O)OCC | 0.779 | -2.32 (inactive) | -15.4 (active) | -2.16 (inactive) | 1.33 | 0.316 (inactive) | -0.0549 | 0.664 | 0.225 | -0.0531
COC(=O)C[C@H]1O[C@]2(C(=O)N(C)c3ccccc32)[C@@H](C)[C@@H]1[Si](C)(C)F | 1.54 | -2.06 (inactive) | -1.29 (inactive) | -0.922 (inactive) | 2.24 | 1.64 (inactive) | -0.168 | 1.86 | 0.59 | -0.132
[N-]=[N+]=NCc1ccccc1[C@@H]1OC(c2ccc(OCCCO)cc2)=N[C@]1(Cc1ccccc1)C(=O)NCC(O)CO (stereo not given in full) | 1.25 | -0.427 (inactive) | 0.0493 (inactive) | -0.659 (inactive) | 3.44 | 0.123 (inactive) | 0.414 | 0.238 | -0.27 | 0.411
COC(=O)[C@H](Cc1ccccc1)N[C@@H](/C=C/C1CC1)[C@H](O)Cc1ccccc1 | 0.136 | -0.701 (inactive) | -7.84 (inactive) | -0.581 (inactive) | 0.521 | -0.296 (inactive) | -0.127 | -0.327 | -0.505 | -0.218
NC(=O)NCC#Cc1ccc2c(c1)[C@]1(C(=O)N2)[C@H](c2ccc(O)cc2)N2[C@H](c3ccccc3)[C@H](c3ccccc3)OC(=O)[C@H]2[C@@H]1C(=O)O | -0.019 | 0.801 (inactive) | -0.0898 (inactive) | 0.607 (inactive) | 0.966 | -0.504 (inactive) | -0.255 | -0.581 | -0.156 | -0.191
CC(C)OC(=O)C=C1C[C@@H](c2ccccn2)O[C@@H](c2ccccn2)O1 | 0.875 | -0.0723 (inactive) | 0.228 (inactive) | -1.36 (inactive) | 0.0473 | 0.0183 (inactive) | -0.224 | 1.25 | 0.0527 | 0.0494
COc1ccc(/C=C/C=O)cc1 | 0.722 | 1.17 (inactive) | -7.83 (inactive) | 1.01 (inactive) | -0.714 | 0.0062 (inactive) | -0.15 | 0.775 | 0.271 | -0.045
O=C1C2C=CC(C(O)c3cccc4ccccc34)N(Nc3ccccc3F)C2C(=O)N1c1ccccc1 (stereo not given) | 1.54 | 0.0692 (inactive) | 0.865 (inactive) | 1.01 (inactive) | 3.69 | -0.316 (inactive) | 0.13 | 0.0926 | 1.12 | 0.222
O=C(CS)NCCCCCCNC(=O)[C@@H]1C[C@@H]2C(=O)NCC(=O)N2[C@@H]1c1cccc(OCCO)c1 | 1.01 | 0.309 (inactive) | 0.156 (inactive) | 0.616 (inactive) | 3.09 | 0.456 (inactive) | -0.327 | -0.07 | 0.188 | -0.0662
CN(C)CCCC[C@@H]1NC(=O)[C@@H]2C[C@H](C(=O)NCCCCCCN)[C@H](c3cccc(OCCO)c3)N2C1=O | 1.53 | -0.968 (inactive) | -4.9 (inactive) | -0.883 (inactive) | 3.25 | 0.26 (inactive) | 1.03 | 0.612 | 0.395 | 0.54
C=CC(=C)[C@H]1Oc2ccccc2S(=O)(=O)N2CCC[C@@H]12 | -1.3 | -0.946 (inactive) | -2.71 (inactive) | -0.601 (inactive) | -0.562 | -0.504 (inactive) | 0.0189 | 0.518 | -0.406 | -0.152
CCOC(=O)C[C@H]1[C@H](OC(=O)c2ccc(C(=O)c3ccccc3)cc2)[C@@H](NC(=O)CC(C)C)c2cc(OCCCO)ccc2N1C(=O)c1ccc2ccccc2n1 | 1.48 | 1.09 (inactive) | 0.606 (inactive) | 0.607 (inactive) | 1.99 | 0.995 (inactive) | 0.106 | 0.693 | 1.13 | -0.0565
CCOC(=O)C[C@H]1[C@H](OC(=O)c2ccc(C(=O)c3ccccc3)cc2)[C@@H](NC(=O)c2ccc3ccccc3n2)c2cc(OCCCO)ccc2N1C(=O)c1ccccc1 | 1.23 | -0.658 (inactive) | 0.103 (inactive) | -0.291 (inactive) | 1.94 | -1.16 (inactive) | -0.025 | 0.552 | 0.99 | 0.0864
C=C(C(=O)CC[C@@H](OC(=O)c1cccnc1)c1ccccc1OCCO)C(C)C | 1.44 | -0.73 (inactive) | -0.177 (inactive) | 0.404 (inactive) | -0.263 | 0.144 (inactive) | -0.0666 | 0.535 | 0.272 | -0.0703
O=C1N[C@@H](Cc2ccccc2)C(=O)N2[C@@H]1C[C@@H](C(=O)O)[C@H]2c1cccc(OCCO)c1 | 1.56 | 0.809 (inactive) | -0.66 (inactive) | -0.276 (inactive) | 1.06 | 1.18 (inactive) | -0.0206 | 1.43 | 0.611 | -0.071
COc1ccc(-c2cc3c(c(-c4ccc(Oc5ccccc5)cc4)n2)[Si](C(C)C)(C(C)C)OC3)cn1 | 0.483 | 1.32 (inactive) | 0.955 (inactive) | 1.88 (inactive) | -0.166 | -0.984 (inactive) | -0.119 | 0.503 | 0.342 | -0.26
C=C(CCCC)/C(=C/C[C@H](OC(=O)c1ccncc1)c1ccccc1OCCO)c1cnc2ccccc2c1 | 1.55 | -1.73 (inactive) | -1.14 (inactive) | 3.47 (inactive) | 1.34 | -0.0552 (inactive) | -0.217 | 1.27 | 1.13 | -0.111
CCC(CC)C(O)C1C=CC2C(=O)NC(=O)C2N1Nc1ccccn1 (stereo not given) | -0.26 | 0.188 (inactive) | 1.22 (inactive) | 0.315 (inactive) | 1.35 | -0.691 (inactive) | 0.0744 | -0.441 | -0.412 | 0.148
NC(=O)[C@@H]1[C@H]2C(=O)O[C@H](c3ccccc3)[C@H](c3ccccc3)N2[C@H](c2ccc(O)cc2)[C@@]12C(=O)Nc1ccccc12 | 1.41 | 0.0549 (inactive) | -1.41 (inactive) | 0.386 (inactive) | 3.53 | 1.11 (inactive) | -0.107 | -0.952 | 0.118 | -0.289
COC(=O)[C@@]1(CCC(=O)OC(C)(C)C)N=C(c2ccc(OCCCO)cc2)O[C@H]1c1ccccc1N=[N+]=[N-] | 1.28 | 0.0049 (inactive) | -0.786 (inactive) | 33.6 (active) | 1.83 | 0.817 (inactive) | -0.309 | 0.714 | 0.388 | -0.0828
COC(=O)[C@@]1(Cc2ccc(F)cc2)[C@H]2c3cc(C(=O)N4CCCC4)n(CCCNc4ncc(C(F)(F)F)cc4Cl)c3C[C@H]2CN1C(=O)c1ccccc1 | -0.954 | 1.62 (inactive) | 2.15 (inactive) | 2.65 (inactive) | 2.65 | -0.87 (inactive) | 0.83 | -0.756 | 0.696 | 0.476
C=CCOC(=O)[C@H]1[C@@H]2C(=O)O[C@@H](c3ccccc3)[C@@H](c3ccccc3)N2[C@@H](c2ccc(OCCOC(=O)[C@@H]3C[C@@H]4C(=O)N[C@@H](CCCCNC(C)=O)C(=O)N4[C@@H]3c3ccc(O)cc3)cc2)[C@]12C(=O)Nc1ccccc12 | 1.54 | 1.7 (inactive) | -0.133 (inactive) | 3.53 (inactive) | 2.6 | -0.264 (inactive) | 0.0025 | 1.14 | 1.08 | -0.0625
CC(C)C[C@@H]1NC(=O)[C@@H]2C[C@H](C(=O)O)[C@H](c3cccc(OCCO)c3)N2C1=O | 0.64 | -0.19 (inactive) | -0.734 (inactive) | -0.56 (inactive) | 1.89 | 1.06 (inactive) | -0.173 | -0.0135 | -0.155 | -0.229
CC(CO)N1C(=O)[C@@H]2C3C(=O)OCCC/C=C\[C@H]3OC23C=CCN(C(C)(C)C)C(=O)[C@@H]13 (stereo not given in full) | 0.0207 | -0.226 (inactive) | -0.911 (inactive) | -0.706 (inactive) | 0.478 | -0.0054 (inactive) | -0.216 | 0.0872 | 0.201 | -0.0905

From PubChem BioAssay
